# Source: the supplement of paper PMC4166925
# ± gives the standard deviation of the averaged measurements. In all, about 33,000 sequences were measured (“E-score (dimensionless, -0.5 to 0.5)”: median about -0.046, highest 2% from about 0.36 on). The list comes from a sample in which the highest values are over-represented; it also holds similar and randomly drawn sequences.
# Test system: T1, SpTbr T-box DNA-binding domain (GST fusion)
# T1 sequence: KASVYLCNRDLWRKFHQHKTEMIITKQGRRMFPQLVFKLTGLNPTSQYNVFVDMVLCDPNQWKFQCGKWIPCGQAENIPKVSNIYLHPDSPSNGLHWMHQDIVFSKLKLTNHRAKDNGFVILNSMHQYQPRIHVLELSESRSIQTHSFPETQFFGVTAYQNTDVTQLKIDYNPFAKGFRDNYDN
# Test: PBM E-score of 8-mer (E-score (dimensionless, -0.5 to 0.5)); Tbr is Tbrain of the sea star Patiria miniata (Pm) or the sea urchin Strongylocentrotus purpuratus (Sp); higher = stronger binding preference
# Conditions: the construct has about 5 more residues each side
# Method: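 Universal protein-binding microarray (Agilent AMADID 016060, 60-bp probes with a 35-bp variable region) incubated with 200 nM GST-fused Strongylocentrotus purpuratus Tbr T-box DNA-binding domain (residues 362-554) in PBS pH 7.5. Scored for every ungapped 8-mer (given with its reverse complement) as E-score (range -0.5 to 0.5; >0.45 counts as bound) and Z-score of median probe intensity. Two replicate arrays (datasets 1 and 2).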
# 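Further: protein at 200 nM in PBS on universal double-stranded arrays.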
row,Sequence,PBM E-score of 8-mer
1,AATATCAT,-0.161 ± 0.0081
2,GCTGCGAC,0.137 ± 0.059
3,GGGGGCGA,-0.0505 ± 0.016
4,CAGAGCAG,-0.246 ± 0.033
5,GCCTTCGC,0.296 ± 0.0037
6,ACGTGGGG,-0.127 ± 0.012
7,AATTGGGA,-0.0875 ± 0.07
8,GCAATGCC,-0.174 ± 0.032
9,AACCACTT,-0.0435 ± 0.018
10,TAGATCCA,-0.288 ± 0.061
11,ATCGAGGC,-0.0694 ± 0.048
12,AGTAGGTG,0.3972 ± 0.0024
13,CACGCAGA,0.0713 ± 0.028
14,ACAAGTGG,0.355 ± 0.012
15,GTCGACAA,0.275 ± 0.0098
16,AGGGTGCC,0.267 ± 0.013
17,AAGGGCCA,-0.259 ± 0.0051
18,GCATCCCA,-0.16 ± 0.063
19,CGGAATGC,-0.214 ± 0.051
20,GATTTCAC,0.332 ± 0.023
21,AGCGAGTC,0.0305 ± 0.044
22,CTTCGCTC,-0.00285 ± 0.036
23,AGAGTGGG,-0.128 ± 0.066
24,ATACCTGC,-0.0105 ± 0.0085
25,TAGTGTAA,0.216 ± 0.061

row,Sequence,PBM E-score of 8-mer
1,CACCTTCA,0.412 ± 0.0047
2,ACACTTTG,0.379 ± 0.005
3,GACCTGCC,0.0636 ± 0.012
4,CACTGAGC,0.00197 ± 0.0073
5,AGTTACTG,-0.0684 ± 0.048
6,CACTTGTC,0.375 ± 0.012
7,CTAAGGAA,-0.158 ± 0.034
8,CCACGGGC,-0.227 ± 0.019
9,ATGTGATA,0.254 ± 0.024
10,AAACATTC,-0.0068 ± 0.0056
11,ATGACAAC,0.222 ± 0.017
12,GTGAGAAA,0.441 ± 0.016
13,CGCGACAA,0.309 ± 0.0049
14,AGGTGCGC,0.3101 ± 0.0015
15,CGCGTGAA,0.4208 ± 0.0018
16,AGCGCACG,0.137 ± 0.04
17,AAGGGTGT,0.383 ± 0.015
18,AAAGGTAC,-0.0923 ± 0.05
19,CCGTACAA,-0.197 ± 0.0048
20,AAGCGCGA,0.369 ± 0.007
21,CTTTTTCC,-0.132 ± 0.081
22,CCACTTCA,0.108 ± 0.019
23,AGTGCTAC,0.245 ± 0.027
24,GTGTGTAA,0.27 ± 0.0036
25,ATGCACGC,-0.0415 ± 0.12

row,Sequence,PBM E-score of 8-mer
1,ACTTGTCA,0.4189 ± 0.00086
2,ACACGTGA,0.283 ± 0.011
3,GGCAAAAA,0.0671 ± 0.028
4,ACGTGACC,0.135 ± 0.082
5,ACCTATTC,0.0131 ± 0.033
6,CCAATTTC,0.0768 ± 0.033
7,GCAAAAAA,-0.111 ± 0.022
8,GCGCGACA,0.3438 ± 0.0009
9,GAAGCCTA,-0.182 ± 0.037
10,ATTCGCGC,0.387 ± 0.012
11,ATCGCGCA,0.151 ± 0.015
12,CCCTTACG,-0.0777 ± 0.068
13,CGTGTGAA,0.4643 ± 0.0031
14,ATTGTCGC,0.263 ± 0.028
15,ACTGGGCT,-0.25 ± 0.058
16,CGCATGGC,-0.0354 ± 0.028
17,CGGTGAGA,0.257 ± 0.012
18,GACCGTCA,0.0838 ± 0.01
19,GCGTCAAC,0.3857 ± 0.0035
20,CTCGCGAC,0.311 ± 0.025
21,CTCCACAG,-0.0194 ± 0.034
22,AACCTCGC,0.152 ± 0.055
23,GGTTCATA,-0.0395 ± 0.039
24,ATGCTCTG,-0.168 ± 0.038
25,CAGGCCTC,-0.159 ± 0.029

row,Sequence,PBM E-score of 8-mer
1,AACGTGTG,0.4114 ± 0.0041
2,AGGTGGAA,0.0503 ± 0.028
3,TGAGCCAA,-0.229 ± 0.019
4,GCGCGAAC,0.439 ± 0.018
5,ACCGAGGA,-0.0878 ± 0.039
6,CCGCAAGG,-0.0599 ± 0.044
7,CTAATGCA,0.038 ± 0.071
8,AGTCACGC,0.3794 ± 0.0033
9,ACGCCGGC,0.242 ± 0.0047
10,ACGAGTAT,-0.0491 ± 0.014
11,ATGGCACC,0.3573 ± 0.0028
12,CGCATATC,-0.0822 ± 0.013
13,AACCTTAA,-0.218 ± 0.046
14,CGTTGAAG,0.0941 ± 0.031
15,CCCACACG,0.15 ± 0.1
16,TCACACGA,0.387 ± 0.0091
17,AATCGCGA,0.3847 ± 0.00013
18,TATTCGGA,-0.284 ± 0.034
19,GGCGTGAA,0.473 ± 0.0057
20,GTGACACA,0.403 ± 0.0044
21,ATTGTGAG,0.25 ± 0.035
22,CTCGCACA,0.37 ± 0.016
23,AAAACTCC,-0.156 ± 0.054
24,CGAGGGCC,-0.127 ± 0.057
25,AGTTGTGA,0.407 ± 0.0049

row,Sequence,PBM E-score of 8-mer
1,CGTGCGAA,0.4443 ± 0.0016
2,AGGTGCAA,0.414 ± 0.005
3,CATCACAA,0.204 ± 0.042
4,CCCTCACG,0.153 ± 0.063
5,ATTACGCG,0.19 ± 0.028
6,GGTGAACA,-0.0711 ± 0.04
7,AACTCTGC,0.164 ± 0.011
8,TCTATCAA,-0.141 ± 0.0063
9,ACTGGCCA,0.0049 ± 0.016
10,TAACCAGA,-0.055 ± 0.015
11,GTGATCAC,0.366 ± 0.022
12,AGCGTGAA,0.413 ± 0.018
13,GCGAACGC,0.3749 ± 0.0018
14,GGGTGAGA,0.424 ± 0.0073
15,ATGTGCGG,0.0899 ± 0.0075
16,TCCACGGA,-0.0375 ± 0.11
17,ACCACCTA,0.109 ± 0.065
18,GTACTTGA,0.0232 ± 0.044
19,AAGTGCGT,0.203 ± 0.018
20,GTGCGAAA,0.4765 ± 0.0018
21,CGTGGTCC,-0.204 ± 0.045
22,GAGTGTGA,0.478 ± 0.0052
23,ATCGTCAT,-0.00478 ± 0.05
24,GTTGTCAA,0.3671 ± 0.0033
25,ACAAAGCC,-0.0854 ± 0.036

row,Sequence,PBM E-score of 8-mer
1,CTTCACTA,0.0992 ± 0.0044
2,AACTTCAG,-0.23 ± 0.022
3,ACGTGTCC,0.0769 ± 0.048
4,GAGATTGC,0.116 ± 0.014
5,CATCACAG,0.184 ± 0.0071
6,GCCAATCC,-0.0232 ± 0.048
7,ACCATAGC,0.0118 ± 0.017
8,AAACCTCT,-0.292 ± 0.061
9,ATGTGTAA,0.342 ± 0.0099
10,AGGTCAAT,-0.202 ± 0.093
11,AGGCGTTG,0.355 ± 0.0053
12,ACAGTGTG,0.338 ± 0.011
13,AAAAGTGT,0.39 ± 0.016
14,ATTTCACC,0.0204 ± 0.024
15,TCGTGACA,0.325 ± 0.0037
16,AGCTATTG,-0.0351 ± 0.028
17,CTTACCTA,-0.163 ± 0.054
18,AGGTGGAG,0.158 ± 0.025
19,GTTCACAA,0.376 ± 0.02
20,CTTTTTTC,-0.0265 ± 0.039
21,ACCTGGTA,-0.0333 ± 0.028
22,GTCTTGGA,-0.322 ± 0.015
23,AGGCCCGC,-0.15 ± 0.036
24,ATGACACA,0.327 ± 0.033
25,GCCCAATA,-0.142 ± 0.1

row,Sequence,PBM E-score of 8-mer
1,ATCAGTGG,-0.149 ± 0.015
2,GCTTAGGA,-0.107 ± 0.059
3,TAACATTA,-0.0674 ± 0.087
4,TCTGAGAA,-0.238 ± 0.12
5,GATCGCAC,0.442 ± 0.0075
6,CCTATCGA,0.042 ± 0.12
7,ACTACTCC,-0.139 ± 0.024
8,CAGAATGC,0.0116 ± 0.023
9,CTCCACAA,0.136 ± 0.0093
10,GCTTTACA,0.0266 ± 0.031
11,ATTCTCAA,0.138 ± 0.062
12,CCAACTCC,-0.0214 ± 0.0039
13,AACCACCC,-0.022 ± 0.044
14,CATCACAC,0.451 ± 0.0075
15,CAGGTGCC,0.388 ± 0.034
16,ACCACACT,0.328 ± 0.0063
17,AATCTCTA,-0.14 ± 0.0019
18,ATTTGCAC,0.239 ± 0.043
19,ACGAAAGT,0.00641 ± 0.0039
20,AGTGTGGC,0.33 ± 0.014
21,CTCCCTTC,-0.214 ± 0.037
22,ACGTGCGG,0.206 ± 0.011
